This passage reports growth results from PubChem BioAssay (NCI).

Test systems include SR leukemia; RPMI-8226 leukemia; OVCAR-8 ovarian; OVCAR-5 ovarian; OVCAR-4 ovarian; SK-OV-3 ovarian; IGROV1 ovarian; OVCAR-3 ovarian; HS 578T breast; NCI/ADR-RES ovarian; T-47D breast; BT-549 breast; MDA-MB-435 melanoma; SW-620 colon; MCF7 breast; HCT-116 colon; HCC-2998 colon; KM12 colon; MDA-MB-468 breast.
Common to all, as to test: NCI-60 one-dose screen, 48 h (100 = growth as untreated, 0 = no growth, -100 = all killed)
Holding throughout (conditions): 10 µM unless noted

Compounds without any hit were thinned out: in the full panel of roughly 83,000, 20% have a hit.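 The test compound was applied at a single concentration to cells in 96-well plates for 48 hours, and percent growth was recorded.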 Values without a mark were called inactive. The source made the active and inactive calls. Rule for the calls: active = growth percent below 10; inactive = the rest.

Turning to `Cc1cc(=O)oc2cc(OCCCCOc3ccc(/C=C/C(=O)Nc4ccccc4N)cc3)ccc12`, the growth in the assay with SR leukemia was 56.4%; in the assay with RPMI-8226 leukemia, 18.7%; in the assay with OVCAR-8 ovarian it was 85.2%; in the assay on OVCAR-5 ovarian, 84.8%; in the assay on OVCAR-4 ovarian, 73.1%; with SK-OV-3 ovarian it was 92.1%. Moreover, the growth in the assay with IGROV1 ovarian is 81.7%; in the assay on OVCAR-3 ovarian, 64.9%; with HS 578T breast, 118%; with NCI/ADR-RES ovarian, 74.3%; in the assay on T-47D breast, 31.4%; in the assay with BT-549 breast, -23.9% (active). Also, the growth is 78.3% with MDA-MB-435 melanoma; 71.9% in the assay on SW-620 colon; 18.6% in the assay on MCF7 breast; 45.6% in the assay on HCT-116 colon; 89% in the assay on HCC-2998 colon; 31.2% with KM12 colon. In the assay with MDA-MB-468 breast, the growth is 34.2%.
`CCCCn1c(O)c(N=Nc2nc(-c3cc4ccccc4oc3=O)cs2)c2cc(Br)ccc21`: the growth with SR leukemia was 103%; in the assay on RPMI-8226 leukemia, 108%; in the assay with OVCAR-8 ovarian it was 113%; in the assay on OVCAR-5 ovarian, 96.2%; in the assay on OVCAR-4 ovarian, 111%; with SK-OV-3 ovarian, 124%. Moreover, the growth was 114% in the assay on IGROV1 ovarian; 99.1% in the assay with OVCAR-3 ovarian; 108% in the assay on HS 578T breast; 102% in the assay with NCI/ADR-RES ovarian; 107% in the assay with T-47D breast; 132% in the assay with BT-549 breast. Further, the growth in the assay on MDA-MB-435 melanoma was 111%; with SW-620 colon, 114%; with MCF7 breast, 89.8%; in the assay with HCT-116 colon, 107%; with HCC-2998 colon it was 111%; in the assay on KM12 colon, 114%. The growth with MDA-MB-468 breast is 113%.
For `Cn1cc(-c2nnc(N)nc2-c2c[nH]c3ccc(Br)cc23)c2cc(Br)cnc21`, the growth with SR leukemia was 23.8%; in the assay on RPMI-8226 leukemia, 41.6%; in the assay with OVCAR-8 ovarian it was 59.4%; in the assay with OVCAR-5 ovarian, 73.8%; with OVCAR-4 ovarian it was 45.6%; in the assay on SK-OV-3 ovarian, 89.2%. Moreover, the growth in the assay on IGROV1 ovarian is 46.4%; with OVCAR-3 ovarian it was 55.8%; in the assay on HS 578T breast, 59.2%; in the assay on NCI/ADR-RES ovarian, 64.5%; in the assay on T-47D breast, 47.7%; in the assay with BT-549 breast, 50.2%. The growth is 33.6% with MDA-MB-435 melanoma; 75.1% in the assay with SW-620 colon; 29.8% in the assay on MCF7 breast; 44.8% in the assay on HCT-116 colon; 72.7% in the assay on HCC-2998 colon; 49.3% with KM12 colon. Further, the growth with MDA-MB-468 breast was 25%.
Take `C=C1CCC2C3(C)COC(c4cc(F)cc(F)c4)OC3CCC2(C)C1CC(O)C1=CCOC1=O` (configuration not stated): the growth in the assay on SR leukemia was 28.6%; in the assay on RPMI-8226 leukemia it was 11%; in the assay on OVCAR-8 ovarian, 16.2%; in the assay on OVCAR-5 ovarian, 87%; in the assay on OVCAR-4 ovarian it was 53.1%; with SK-OV-3 ovarian, 102%. For the same compound, the growth in the assay with IGROV1 ovarian is 60.1%; with OVCAR-3 ovarian, 61.4%; in the assay with HS 578T breast, 70.4%; in the assay with NCI/ADR-RES ovarian, 14.5%; in the assay on T-47D breast, 40.5%; with BT-549 breast it was -12.9% (active). Moreover, the growth is 60% in the assay with MDA-MB-435 melanoma; -44.2% (active) in the assay on SW-620 colon; 15.3% in the assay with MCF7 breast; -33.8% (active) in the assay with HCT-116 colon; 45.8% with HCC-2998 colon; 60.5% in the assay with KM12 colon. Besides, in the assay with MDA-MB-468 breast, the growth was 70.7%.
In the case of `CC(=O)Nc1ccc(-n2cnc3ccc(-c4ccc(O)cc4)cc32)cc1`, the growth with SR leukemia is 15.8%; with RPMI-8226 leukemia, 38.9%; in the assay on OVCAR-8 ovarian, 42.1%; in the assay with OVCAR-5 ovarian, 72.2%; in the assay with OVCAR-4 ovarian, 67.3%; in the assay with SK-OV-3 ovarian, 66.8%. Besides, the growth was 27.2% in the assay with IGROV1 ovarian; 54.3% with OVCAR-3 ovarian; 8.57% (active) in the assay on HS 578T breast; 84.4% in the assay with NCI/ADR-RES ovarian; 47.9% in the assay on T-47D breast; 51.4% in the assay with BT-549 breast. In addition, the growth is 44.7% in the assay with MDA-MB-435 melanoma; 39.2% in the assay on SW-620 colon; 10.6% in the assay with MCF7 breast; 20.2% in the assay with HCT-116 colon; 66.3% with HCC-2998 colon; 17.8% in the assay on KM12 colon. Also, the growth in the assay on MDA-MB-468 breast was 22%.
Take `Cc1ccc(-n2c(-c3cc4ccccc4nc3Cl)noc2=O)cc1`: the growth in the assay with SR leukemia is 31.8%; in the assay with RPMI-8226 leukemia it was 81.2%; in the assay on OVCAR-8 ovarian it was 94.4%; in the assay with OVCAR-5 ovarian, 98.1%; in the assay with OVCAR-4 ovarian, 92.5%; in the assay on SK-OV-3 ovarian, 80.1%. For the same compound, the growth in the assay on IGROV1 ovarian was 90.9%; in the assay with OVCAR-3 ovarian it was 99.8%; in the assay with HS 578T breast, 80.9%; in the assay on NCI/ADR-RES ovarian it was 52.3%; in the assay on T-47D breast, 63.9%; in the assay with BT-549 breast it was 81.1%. For the same compound, the growth is 6.44% (active) with MDA-MB-435 melanoma; 68.9% in the assay on SW-620 colon; 64.5% in the assay on MCF7 breast; 86% in the assay on HCT-116 colon; 90.9% in the assay with HCC-2998 colon; 55% with KM12 colon. Besides, in the assay on MDA-MB-468 breast, the growth was 16.2%.
`CC1(C)CC[C@]2(C(=O)Nc3ccccc3)CC[C@]3(C)C(=CCC4[C@@]5(C)C[C@@H](O)[C@H](O)[C@@](C)(CO)C5CC[C@]43C)C2C1` (some centres not stated): the growth in the assay on SR leukemia was 15.2%; in the assay on RPMI-8226 leukemia it was 9.08% (active); in the assay with OVCAR-8 ovarian, 62.7%; in the assay with OVCAR-5 ovarian it was 86.2%; with OVCAR-4 ovarian, 58.9%; in the assay on SK-OV-3 ovarian it was 65.5%. The growth with IGROV1 ovarian was 79%; in the assay on OVCAR-3 ovarian, 73.4%; in the assay on HS 578T breast, 62.8%; in the assay with NCI/ADR-RES ovarian, 61.4%; in the assay on T-47D breast, 26.9%; in the assay with BT-549 breast it was 57%. Moreover, the growth is 47.9% with MDA-MB-435 melanoma; 72.2% in the assay with SW-620 colon; 19.6% in the assay on MCF7 breast; 34.3% in the assay with HCT-116 colon; 81.9% in the assay with HCC-2998 colon; 55.7% with KM12 colon. The growth with MDA-MB-468 breast is 22.2%.
As for `COc1ccc(C2CC(c3ccc(S(=O)(=O)NCCNc4nc(Nc5ccc(F)cc5)nc(N(C)C)n4)cc3)=Nc3c(N)nc(N)nc3N2)cc1` (configuration not stated), the growth in the assay with SR leukemia was 8.79% (active); with RPMI-8226 leukemia, 24%; in the assay on OVCAR-8 ovarian, 79.5%; in the assay with OVCAR-5 ovarian it was 98.8%; in the assay on OVCAR-4 ovarian it was 83.7%; with SK-OV-3 ovarian it was 108%. For the same compound, the growth with IGROV1 ovarian is 95.7%; in the assay on OVCAR-3 ovarian it was 95.4%; in the assay on HS 578T breast, 70.6%; with NCI/ADR-RES ovarian, 99.9%; with T-47D breast, 66.2%; with BT-549 breast, 57.1%. For the same compound, the growth was 83.3% in the assay on MDA-MB-435 melanoma; 96% in the assay with SW-620 colon; 47.6% with MCF7 breast; 51.2% in the assay with HCT-116 colon; 90.6% in the assay on HCC-2998 colon; 82.5% in the assay with KM12 colon. Besides, the growth in the assay with MDA-MB-468 breast is 8.63% (active).
